Vaccinia mCherry = vaccinia inhibition (mCherry reporter) | AID 720579 | 310,000 compounds, 0.63% hits | Potency, µM (top dose mostly 36.5 µM), for the others: top-dose activity change, negative = inhibition, usual class: inhibitors | Vaccinia virus mCherry reporter infection, fluorescence; calls by dose curve; tested in A549 cells; further: potency means the concentration at half of the fitted maximal effect; nearly all actives have a fitted effect of over 35% in size
FBPA Giardia inh = Giardia lamblia aldolase inhibition; A8B2U2; purified Giardia FBPA; Potency, µM (doses to about 59.6 µM), for the others: at the top dose activity, negative = inhibition, most hits filed as inhibitors; 290,000 compounds, 0.71% hits; further: potency means the concentration at half of the fitted maximal effect; nearly all actives have a fitted effect of over 55% in size
Target sequence (A8B2U2 whole entry, looked up): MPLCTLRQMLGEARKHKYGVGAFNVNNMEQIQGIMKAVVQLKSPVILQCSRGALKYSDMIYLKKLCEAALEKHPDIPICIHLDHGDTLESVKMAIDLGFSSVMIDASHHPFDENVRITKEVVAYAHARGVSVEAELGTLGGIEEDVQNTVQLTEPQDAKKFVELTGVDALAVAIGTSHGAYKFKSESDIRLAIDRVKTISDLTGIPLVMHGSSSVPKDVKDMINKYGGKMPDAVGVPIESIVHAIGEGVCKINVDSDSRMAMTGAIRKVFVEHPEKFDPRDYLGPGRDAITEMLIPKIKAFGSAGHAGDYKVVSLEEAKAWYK
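Giardia FBPA (40 nM reagent) was preincubated 10 min at RT with compound (up to 57.5 uM final), then substrate plus GAPDH/TPI/NAD/arsenate coupling system with diaphorase/resazurin was added; resorufin fluorescence (525/598 nm) was read after 20 min.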
VACV Venus inh = inhibitors of vaccinia virus (Venus reporter); 330,000 compounds, 0.46% hits; Potency, µM (doses to about 36.5 µM), for the others: at the highest dose activity change, negative = inhibition, actives largely listed as inhibitors; AID 720580; Vaccinia virus Venus reporter expression, fluorescence; calls by dose curve; tested in A549 cells; further: potency means the concentration at half of the fitted maximal effect; nearly all actives have a fitted effect of over 30% in size
FMDV antiviral = antivirals against foot and mouth disease virus; FMDV antiviral cell-based qHTS; Potency, µM (highest dose often 57.9 µM), inactives show top-dose activity change, negative = inhibition, usual class: inhibitors; 410,000 compounds, 1.2% hits; AID 1159524; calls by dose curve; tested in HEK293T cells; further: read-out not given here; potency means the concentration at half of the fitted maximal effect; nearly all actives have a fitted effect of over 45% in size
HCMV antiviral = human cytomegalovirus inhibition; HFF cells, HCMV-luciferase reporter, 72 h; hits give low values; activity change, negative = inhibition, % at 57.5 µM; 410,000 compounds, 4.5% hits; AID 1259415; in the data active means activity change below about -60%; inconclusive means no clear call, values can overlap the other calls; inactive means above about -39%
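Two compound doses tested in HFFs infected with HCMV-luciferase, MOI 1 PFU/cell, 72 h at 37C. Lysate luminescence read with OneGlo; data normalized against buffer-only and 10uM Salinomycin inhibitor controls.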
HCV inhibitor = blocks hepatitis C virus; Huh7.5.1 HCVcc-Cre infection, luciferase reporter, 44 h; Potency, µM (series often up to 41.8 µM), for the others: at the highest dose activity change, negative = inhibition, usual class: inhibitors; 340,000 compounds, 3.4% hits; AID 651820; further: potency means the concentration at half of the fitted maximal effect
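Cells (1,000/well) were plated 4 h before compound, then infected with HCVcc-Cre virus (~0.5 moi). After 44 h further culture, infection was read as luciferase luminescence following a 15 min substrate incubation at room temperature.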
Active calls of the source: *; i = inactive; u = inconclusive; x = not tested or not shown; [ ] = dose if it differs, or a comment. Shown are actives, neighbours in structure and some others; about 7.5% of the full set was active somewhere. Unless noted, the call rests on the fitted dose curve; in most records, active means well fitted curve in the direction sought with a large enough effect; inconclusive means small, poorly fitted or top-dose-only effect, or another doubt; inactive means no such curve, though single readings can be large; an effect the other way counts as inactive or inconclusive. On the % scale 0 is the no-effect control and ±100 the full control effect.

SMILES | Vaccinia mCherry | FBPA Giardia inh | VACV Venus inh | FMDV antiviral | HCMV antiviral | HCV inhibitor
COCCCN(C(=O)CC1OC(=O)c2ccccc21)c1c(N)n(Cc2ccccc2)c(=O)[nH]c1=O (centres undefined) | i | 5% | -10% | -23% | 22 | -2%
COc1ccc(Br)cc1C1CC(=O)N2CN(C)CSC2=C1C#N (centres undefined) | -14% | u | 6% | -24% | -20 | 4%
Cc1ccc(C(=O)Nc2nc(-c3ccc([N+](=O)[O-])cc3)cs2)o1 | -15% | 3% | 0% | 0% | u | 6%
CNc1cc(N2CCCC2)ccc1[N+](=O)[O-] | -17% | -2% | -13% | 21% | 10 | 25µM*
CCOC(=O)C1(C(=O)OCC)COC(=O)C1CN1Cc2cc3ccccc3nc2C1 (centres undefined) | -13% | x | -6% | 28µM* | 142 | x
CN(C)c1cc(F)c(C=O)cc1F | -18% | x | 3% | x | x | x
CC(C)COc1ccc(Nc2ncnc3ccc(Br)cc23)cc1 | -7% | x | -4% | 0% | -5 | x
Oc1cccc(C(O)CNCc2ccc(-c3ccccc3)cc2)c1 (centres undefined) | -30% | -1% | -28% | -6% | -62* | u
CCCCCCCNC(=O)C1(CC2CC(c3cccc(Br)c3)=NO2)CCNCC1 (centres undefined) | u | -6% | 11µM* | -14% | -3 | -7%[8.37 µM]
Clc1ccc(-c2c[n+](Cc3cccc(Cl)c3)c3n2CCC3)cc1 | -14% | 0% | -16% | -12% | -94* | -5%
N#CC[n+]1cc(-c2ccc(Cl)cc2)n2c1CCC2 | x | -7% | x | 10% | 20 | 6%
Cn1ncc(S(=O)(=O)Cc2ccccc2)c(Cl)c1=O | i | -13% | -4% | -68% | 23 | 7%
O=C(COC(=O)c1ccc2[nH]c3c(c2c1)CCCC3)Nc1ccccc1Cl | 5% | -3% | -3% | -22% | 18 | u
CCc1ccc(NC(=O)CSc2nc3ccccc3c(=O)n2CCCC(=O)NCCCN2CCOCC2)cc1 | -20% | 4% | -18% | -17% | -19 | 11µM*
O=C(COc1ccc2ccccc2c1Br)Nc1ccncc1 | -18% | x | u | -19% | -60* | u
O=C(NC1CCCCC1)N(c1ccccc1)c1nnc(-c2cccc([N+](=O)[O-])c2)s1 | i | x | -3% | 46% | 0 | x
COc1ccccc1-c1nc(C#N)c(N2CCN(Cc3ccccc3)CC2)o1 | x | -1% | -18% | u | -33 | 11µM*
Cc1ccc(S(=O)(=O)N(C)C)cc1NC(=S)N(CCC#N)Cc1cccnc1 | 0% | 0% | -4% | u | -24 | -6%
COc1ccc(NS(=O)(=O)c2ccc(N3CCCCC3)c(N)c2)cc1 | x | x | x | -8% | u | 2.8µM*
COc1ccc(-c2nn(-c3ccccc3)cc2CNC(=O)c2cccc([N+](=O)[O-])c2)cc1 | -17% | -5% | -14% | 4% | -33 | u
CC(OC(=O)C1CCN(S(=O)(=O)c2ccc3c(c2)OCCO3)CC1)C(=O)NC1(C#N)CCCCC1 (centres undefined) | x | x | x | -22% | 0 | -8%
Cc1sc(N/N=C/C=C/c2ccccc2)nc1-c1ccccc1 | 3.5µM* | -2% | u | -1% | 27 | -19%
O=C(NC1CCC(n2cc(C(=O)NC3CC3)nn2)CC1)C(=O)c1ccccc1 (centres undefined) | -12% | x | -8% | -11% | x | x
CCOCCCNC(=O)/C(C#N)=C/c1ccc([N+](=O)[O-])o1 | 34% | u | 51% | 32µM* | -99* | u
CCN(Cc1ccc(OC)c(COC)c1)CC1CCCN(CCc2cccc(F)c2)C1 (centres undefined) | x | 7% | x | -9% | -31 | 13µM*
CCCCc1c(Cc2ccccc2)ncn1CCc1ccccc1OC | -19% | x | -29% | u | -76* | x
COc1ccc(N2CCN(C(=O)c3ccc(N(C)S(=O)(=O)c4ccc(OC)cc4)cc3)CC2)cc1 | -18% | -5% | -11% | u | -63* | u
CC(OC(=O)c1cc2sccc2n1C)C(=O)NC(C)(C)C (centres undefined) | -4% | 5% | -20% | -22% | -16 | 10µM*
COc1ccccc1NC(=O)C1CCN(S(=O)(=O)c2cn(C)cn2)CC1 | -7% | x | -3% | 29% | 49 | x

Compound activity: PubChem, National Center for Advancing Translational Sciences (NCATS)
